Consider 13 compounds from publication PMC5540273 (PLoS ONE, 2017).

Test systems include AURKA; AURKB; AURKC; AXL; BLK; BMPR1A; BMPR1B; BMPR2; BMX; BRAF; BRSK1; BRSK2; BUB1; CAMK1B; CAMK1D; CAMK1G; BTK.
Holding throughout (conditions): concentration: 1 μM,replicates: in singlicate; n = 1
In a further assay the test system is T1, ASK2.
T1 construct: gene MAP3K6

For the next assay, the system named is T2, BIKE.
T2 construct: gene BMP2K

For the next assay, the system named is T3, BRK.
T3 construct: gene PTK6
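Further: KINOMEscan kinase panel screen.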

`Cc1cc2cn[nH]c2cc1-c1cccc2c(N)c(C(N)=O)nnc12`: the “%Inh” value amounted to 95.6% in the assay with ASK2; 90% in the assay on AURKA; 97.3% in the assay on AURKB; 79% with AURKC; 15% in the assay with AXL; 75% in the assay on BIKE. Further, the “%Inh” value in the assay on BLK is 91.5%; in the assay with BMPR1A, 25%; in the assay on BMPR1B, 88%; in the assay on BMPR2, 96.5%; with BMX, 83%; with BRAF it was 33%. Besides, the “%Inh” value turned out to be 20% with BRK; 54% in the assay with BRSK1; 48% with BRSK2; 0% in the assay on BUB1; 19% in the assay on CAMK1B; 29% in the assay with CAMK1D. Moreover, the “%Inh” value in the assay with CAMK1G is 11%.
With `CC(C)N1C(=O)Cc2cc(Nc3ncc(C(F)(F)F)c(NCc4cccc(S(C)(=O)=O)c4)n3)ccc21`, the “%Inh” value is reported as 0% in the assay with ASK2; 97.3% in the assay on AURKA; 81% with AURKB; 43% with AURKC; 30% in the assay on AXL; 68% with BIKE. The “%Inh” value with BLK is recorded as 0%; in the assay on BMPR1A, 0%; in the assay with BMPR1B it was 21%; in the assay on BMPR2, 17%; with BMX, 11%; in the assay with BRAF, 0%. The “%Inh” value in the assay on BRK came out at 0%; with BRSK1, 0%; with BRSK2, 0%; with BTK, 0%; with BUB1, 26%; in the assay on CAMK1B it was 3%. Further, the “%Inh” value with CAMK1D and with CAMK1G was 0% in each case.
As for `COc1ccc(C[C@@H](CN)NC(=O)c2cc(Br)c(-c3ccnc4[nH]ccc34)s2)cc1.Cl.Cl` [GSK1389063], the “%Inh” value was found to be 16% in the assay on ASK2; 80% with AURKA; 86% in the assay on AURKB; 92.4% in the assay with AURKC; 95.2% with AXL; 94% in the assay on BIKE. Also, the “%Inh” value in the assay on BLK is recorded as 0%; with BMPR1A, 0%; in the assay with BMPR1B, 0%; with BMPR2 it was 73%; in the assay with BMX it was 12%; in the assay with BRAF, 14%. Besides, the “%Inh” value in the assay on BRK amounted to 0%; in the assay with BRSK1, 46%; in the assay on BRSK2 it was 34%; in the assay on BTK, 0%; in the assay on BUB1, 58%; with CAMK1B, 48%. Also, the figures for the “%Inh” value with CAMK1D and in the assay on CAMK1G were 26% and 21%, respectively.
Take `C=CC(=O)Nc1cc2c(Nc3ccc(F)c(Cl)c3)ncnc2cc1OCCCN1CCOCC1` [GW781483]: the “%Inh” value in the assay on ASK2 stood at 0%; in the assay with AURKA, 25%; in the assay on AURKB, 0%; with AURKC, 20%; in the assay with AXL, 53%; in the assay with BIKE it was 22%. Moreover, the “%Inh” value in the assay with BLK is reported as 99.6%; with BMPR1A it was 0%; with BMPR1B, 0%; in the assay with BMPR2 it was 15%; in the assay on BRAF, 3%; in the assay on BRK, 25%. Besides, the “%Inh” value in the assay on BRSK1 is on record as 8%; in the assay with BRSK2, 0%; in the assay on BTK, 94%; with BUB1, 52%; with CAMK1B it was 61%; in the assay with CAMK1D it was 28%. In addition, in the assay with CAMK1G, the “%Inh” value is recorded as 0%.
As for `Cl.Cl.NC[C@H](CC1CCCCC1)NC(=O)c1cc(Br)c(-c2ccnc3[nH]ccc23)s1` [GSK1581427], the “%Inh” value in the assay with ASK2 was found to be 17%; in the assay with AURKA it was 63%; in the assay with AURKB it was 62%; in the assay with AURKC, 95%; in the assay with AXL it was 86%; with BIKE, 100%. The “%Inh” value with BLK is 0%; with BMPR1A it was 0%; in the assay on BMPR1B, 0%; in the assay with BMPR2, 8%; in the assay with BMX it was 0%; with BRAF, 0%. In addition, the “%Inh” value with BRK came out at 9%; with BRSK1, 0%; in the assay on BRSK2 it was 0%; with BTK, 0%; with BUB1 it was 13%; with CAMK1B, 0%. Besides, the figures for the “%Inh” value with CAMK1D and in the assay on CAMK1G were 11% and 0%, respectively.
On to `C[C@H]1Oc2cc(cnc2N)-c2c(nn(C)c2C#N)CN(C)C(=O)c2ccc(F)cc21`, for which the “%Inh” value is 0% with ASK2; 7% in the assay with AURKA; 4% in the assay with AURKB; 0% in the assay with AURKC; 42% in the assay on AXL; 0% in the assay with BIKE. The “%Inh” value with BLK was found to be 31%; in the assay on BMPR1A, 2%; in the assay with BMPR1B, 0%; in the assay with BMPR2, 0%; in the assay on BMX it was 37%; in the assay with BRAF, 0%. Further, the “%Inh” value is 39% in the assay on BRK; 3% with BRSK1; 24% with BRSK2; 0% in the assay on BTK; 0% with BUB1; 49% in the assay on CAMK1B. Also, the “%Inh” value in the assay on CAMK1D was 33%; in the assay with CAMK1G, 0%.
`Cc1ccc2c(-c3ccncc3)c(-c3ccc(F)cc3)nn2c1.Cl` [GW461484]: the “%Inh” value in the assay on ASK2 is 0%; with AURKA it was 8%; with AURKB it was 0%; with AURKC, 14%; in the assay with AXL, 0%; with BIKE, 19%. Besides, the “%Inh” value is 3% with BLK; 0% in the assay with BMPR1A; 0% in the assay with BMPR1B; 11% with BMPR2; 4% in the assay with BMX; 59% in the assay on BRAF. Also, the “%Inh” value in the assay on BRK worked out at 16%; in the assay on BRSK1, 3%; in the assay on BRSK2, 4%; with BTK, 40%; in the assay with BUB1 it was 74%; in the assay on CAMK1B, 0%. For the same compound, the “%Inh” value came out at 6% with CAMK1D and 1% in the assay on CAMK1G.
On to `O=C(NCCCN1CCOC1=O)c1cnc(NCc2cc(Cl)ccc2Cl)nc1NC1CCCC1`, for which the “%Inh” value with ASK2 was 0%; in the assay with AURKA, 17%; with AURKB it was 14%; with AURKC, 15%; with AXL, 61%; in the assay with BIKE, 12%. Also, the “%Inh” value in the assay on BLK is given as 22%; in the assay on BMPR1A it was 16%; in the assay with BMPR1B, 0%; in the assay with BMPR2, 0%; with BMX it was 22%; in the assay on BRAF it was 0%. For the same compound, the “%Inh” value was 21% in the assay with BRK; 0% in the assay with BRSK1; 23% with BRSK2; 0% with BTK; 5% in the assay on BUB1; 21% with CAMK1B. In addition, the “%Inh” value is 27% in the assay on CAMK1D and 0% in the assay on CAMK1G.
As for `Cc1occc1-c1nc(N)c(OC[C@@H](N)Cc2c[nH]c3ccccc23)cc1-c1cc2c(C)n[nH]c2cn1` [GSK1660450], the “%Inh” value in the assay with ASK2 turned out to be 26%; in the assay on AURKA, 0%; in the assay with AURKB it was 0%; in the assay with AURKC, 51%; with AXL it was 0%; in the assay with BIKE, 74%. The “%Inh” value in the assay with BLK is given as 23%; in the assay on BMPR1A, 0%; in the assay on BMPR1B it was 0%; in the assay with BMPR2 it was 0%; in the assay with BMX it was 8%; with BRAF, 30%. Also, the “%Inh” value is 3% in the assay with BRK; 24% with BRSK1; 7% with BRSK2; 0% in the assay on BTK; 49% in the assay with BUB1; 35% in the assay with CAMK1B. Moreover, the “%Inh” value with CAMK1D was 96.2%; in the assay on CAMK1G, 44%.
As to `CN(C)CCOc1ccc(-c2cc(-c3c[nH]nc3-c3ccccn3)ccn2)cc1` [GW835314], the “%Inh” value with ASK2 worked out at 24%; in the assay on AURKA, 0%; with AURKB, 5%; in the assay with AURKC it was 12%; in the assay on AXL it was 49%; in the assay on BIKE, 4%. Also, the “%Inh” value came out at 14% with BLK; 13% in the assay on BMPR1A; 74% in the assay on BMPR1B; 69% with BMPR2; 32% with BMX; 16% with BRAF. In addition, the “%Inh” value in the assay with BRK was 9%; in the assay on BRSK1, 24%; in the assay with BRSK2, 26%; in the assay with BTK it was 0%; in the assay on BUB1, 0%; with CAMK1B, 0%. For the same compound, the “%Inh” value stood at 10% in the assay with CAMK1D and 7% in the assay on CAMK1G.
For `Cc1n[nH]c2ccc(-c3cc(OC[C@@H](N)Cc4ccccc4)cnc3-c3ccoc3)cc12.O=C(O)C(F)(F)F.O=C(O)C(F)(F)F` [GSK507358], the “%Inh” value with ASK2 came out at 4%; with AURKA, 0%; in the assay with AURKB it was 0%; in the assay with AURKC, 0%; with AXL, 0%; with BIKE, 81%. Further, the “%Inh” value in the assay on BLK is reported as 6%; with BMPR1A, 0%; in the assay on BMPR1B it was 0%; with BMPR2 it was 14%; with BMX, 0%; in the assay with BRAF it was 0%. For the same compound, the “%Inh” value turned out to be 0% in the assay on BRK; 0% in the assay on BRSK1; 0% in the assay with BRSK2; 83% in the assay on BTK; 95% in the assay with BUB1; 27% in the assay with CAMK1B. Further, the entries for the “%Inh” value in the assay on CAMK1D and in the assay on CAMK1G were 45% and 18%, respectively.
Consider `CN(C)CC(O)COc1ccc(Nc2nccc(-c3cnn4nc(N5CCOCC5)ccc34)n2)cc1` (centres unmarked) [GW767488], for which the “%Inh” value with ASK2 was determined as 44%; in the assay with AURKA it was 65%; with AURKB, 84%; in the assay with AURKC it was 70%; in the assay with AXL, 28%; in the assay on BIKE it was 93.6%. Further, the “%Inh” value in the assay with BLK came to 0%; with BMPR1A, 18%; with BMPR1B it was 58%; with BMPR2, 42%; in the assay on BMX, 3%; in the assay with BRAF it was 3%. The “%Inh” value in the assay on BRK came to 0%; in the assay with BRSK1, 3%; with BRSK2, 33%; in the assay with BTK, 22%; in the assay with BUB1, 76%; with CAMK1B, 49%. Further, the “%Inh” value in the assay with CAMK1D worked out at 37%; in the assay with CAMK1G, 38%.
As to `CNC(=O)c1ccccc1Sc1ccc2c(/C=C/c3ccccn3)n[nH]c2c1`, the “%Inh” value in the assay on ASK2 is on record as 0%; in the assay with AURKA it was 97.9%; with AURKB it was 99.6%; with AURKC, 66%; in the assay on BIKE it was 89%; with BLK it was 0%. Further, the “%Inh” value is 35% with BMPR1A; 0% in the assay with BMPR1B; 0% with BMPR2; 0% in the assay with BMX; 15% in the assay with BRAF; 5% in the assay with BRK. The “%Inh” value is 34% in the assay on BRSK1; 24% in the assay on BRSK2; 0% in the assay on BTK; 53% with BUB1; 37% in the assay with CAMK1B; 11% with CAMK1D. In addition, the “%Inh” value in the assay on CAMK1G is reported as 2%.
